According to PubChem BioAssay (NCI):
About 79,000 compounds went through this panel and 15% of them were active in at least one assay; those are over-represented in the sample as a whole. Activity calls are given as the source filed them. Cut-off read from the data, not from the text of the source: active = growth inhibition above about 70%; inactive = the rest.

What was measured:
[1] = NCI Yeast Anticancer Drug Screen. Data for the rad52 strain (AID 147);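 note: 0% = growth of vehicle-treated control cultures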; details: S. cerevisiae rad52 mutant growth inhibition, stronger effect = higher value
In short: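 Read-out: growth inhibition versus vehicle-treated controls. Cells were a DNA repair-deficient yeast strain treated with compounds.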

[2] = NCI Yeast Anticancer Drug Screen. Data for the wt1 strain (AID 149);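 note: 0% = growth of vehicle-treated wt1 cultures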; details: S. cerevisiae wt1 strain (SPY 50644) growth inhibition, stronger effect = higher value
In short: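 Growth inhibition read against vehicle controls after compound exposure of the wt1 yeast strain.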

[3] = NCI Yeast Anticancer Drug Screen. Data for the rad50EPP+ strain (AID 151);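 note: 0% = growth of vehicle-treated control cultures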; details: S. cerevisiae rad50 mutant strain, stronger effect = higher value
In short: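 Growth inhibition read against vehicle controls in rad50EPP+ yeast, a strain altered in DNA damage repair, after compound exposure.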

[4] = NCI Yeast Anticancer Drug Screen. Data for the mgt1 strain (AID 153); details: S. cerevisiae mgt1 mutant growth inhibition, stronger effect = higher value
In short: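 mgt1 yeast grown with test compound; read-out is growth inhibition versus vehicle-treated cultures.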

[5] = NCI Yeast Anticancer Drug Screen. Data for the rad50 strain (AID 155);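 note: 0% = growth of vehicle-only cultures of the same strain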; details: S. cerevisiae rad50 strain growth inhibition, stronger effect = higher value
In short: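 Readout: growth inhibition relative to vehicle-treated cultures. Compound exposure was carried out in a genetically defined yeast strain deficient in DNA damage repair.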

[6] = NCI Yeast Anticancer Drug Screen. Data for the mec2-1 strain (AID 157); details: S. cerevisiae mec2-1 strain, stronger effect = higher value
In short: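 Yeast mec2-1 mutant treated with compound. Readout: growth inhibition vs vehicle controls.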

[7] = NCI Yeast Anticancer Drug Screen. Data for the rad14 strain (AID 159);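 note: 0% = growth of vehicle-treated control cultures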; details: S. cerevisiae rad14 strain growth inhibition, stronger effect = higher value
In short: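 Growth inhibition vs vehicle controls; genetically altered yeast strain (DNA damage repair defect) treated with test compounds.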

[8] = NCI Yeast Anticancer Drug Screen. Data for the sgs1 mgt1 strain (AID 161);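 note: 0% = growth of cultures given vehicle only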; details: S. cerevisiae sgs1 mgt1 strain, stronger effect = higher value
In short: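 Inhibition of yeast growth, normalised to vehicle-treated controls, is reported for a strain bearing genetic alterations in DNA damage repair.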

[9] = NCI Yeast Anticancer Drug Screen. Data for the CLN2oe strain (AID 163);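 note: 0% = growth of vehicle-only control cultures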; details: S. cerevisiae CLN2oe strain, stronger effect = higher value
In short: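 Read-out: yeast growth inhibition, expressed relative to vehicle-only controls. The strain bears an engineered cell-cycle alteration.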

[10] = NCI Yeast Anticancer Drug Screen. Data for the cln2 rad14 strain (AID 165);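 note: 0% = growth equal to vehicle treated cultures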; details: S. cerevisiae cln2 rad14 strain, stronger effect = higher value
In short: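 cln2 rad14 yeast strain; compound exposure; growth inhibition read vs vehicle controls.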

[11] = NCI Yeast Anticancer Drug Screen. Data for the bub3 strain (AID 167); details: S. cerevisiae bub3 mutant strain, stronger effect = higher value
In short: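 Readout: yeast growth inhibition, expressed relative to vehicle-only wells. The test organism is a mutant strain from a panel with lesions in DNA repair or checkpoint genes.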

[12] = NCI Yeast Anticancer Drug Screen. Data for the wt2 strain (AID 169);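 note: 0% = growth of vehicle-treated yeast cultures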; details: S. cerevisiae wt2 strain growth inhibition, stronger effect = higher value
In short: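 Read-out: growth inhibition versus vehicle-treated control cultures after compound exposure of the yeast strain.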

[13] = NCI Yeast Anticancer Drug Screen. Data for the mlh1 strain (AID 171);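 note: 0% = growth of vehicle-treated control cultures of the same strain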; details: S. cerevisiae mlh1 strain growth inhibition, stronger effect = higher value
In short: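 Read-out: growth inhibition versus vehicle controls. Strain: engineered yeast with a defined DNA repair or cell cycle defect, compound-treated.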

[14] = NCI Yeast Anticancer Drug Screen. Data for the sgs1 strain (AID 173);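 note: 0% = growth of vehicle-only control cultures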; details: S. cerevisiae sgs1 mutant, stronger effect = higher value
In short: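 Read-out: yeast growth inhibition relative to vehicle controls, following compound exposure of a strain with a defined DNA repair/cell cycle alteration.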

[15] = NCI Yeast Anticancer Drug Screen. Data for the mlh1 rad18 strain (AID 175); details: S. cerevisiae mlh1 rad18 strain growth inhibition, stronger effect = higher value
In short: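 Yeast w/ defined DNA-repair lesions; compound exposure; growth vs vehicle controls → % inhibition.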

[16] = NCI Yeast Anticancer Drug Screen. Data for the rad18 strain (AID 177); details: S. cerevisiae rad18 mutant growth inhibition, stronger effect = higher value
In short: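 Readout: growth inhibition vs vehicle controls. Cells: genetically altered yeast strain, DNA repair defect.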

[17] = at 5.0 µM (retest, dose inferred, filed as 0.5)
[18] = at 50.0 µM (retest, dose inferred, filed as 5.0)

Measured: growth inhibition

COC(=O)Oc1cc(Cl)c(Cl)cc1Cl
inactive: [1]; at 1.2 µM 0% | [1]; at 3.7 µM 0% | [1]; at 11.0 µM -1% | [1]; at 33.0 µM 4% | [1]; at 100.0 µM 9% | [2]; at 1.2 µM -1% | [2]; at 3.7 µM -2% | [2]; at 11.0 µM -3% | [2]; at 33.0 µM -4% | [2]; at 100.0 µM 0% | [3]; at 1.2 µM -1% | [3]; at 3.7 µM 0% | [3]; at 11.0 µM 7% | [3]; at 33.0 µM 2% | [3]; at 100.0 µM 1% | [4]; at 1.2 µM -1% | [4]; at 3.7 µM 0% | [4]; at 11.0 µM 1% | [4]; at 33.0 µM -3% | [4]; at 100.0 µM 1% | [5]; at 1.2 µM 0% | [5]; at 3.7 µM 0% | [5]; [17] 4% | [5]; at 11.0 µM -1% | [5]; at 33.0 µM 2% | [5]; [18] -5% | [5]; at 50.0 µM 30.8% | [5]; at 100.0 µM 10% | [6]; at 1.2 µM 0% | [6]; at 3.7 µM 4% | [6]; [17] -4% | [6]; at 11.0 µM 3% | [6]; at 33.0 µM 5% | [6]; [18] 23% | [6]; at 50.0 µM 21.4% | [6]; at 100.0 µM 8% | [7]; at 1.2 µM 0% | [7]; at 3.7 µM 0% | [7]; at 11.0 µM 2% | [7]; at 33.0 µM 5% | [7]; at 100.0 µM 9% | [8]; [17] 3% | [8]; [18] 1% | [8]; at 50.0 µM 30.1% | [9]; at 1.2 µM -4% | [9]; at 3.7 µM -3% | [9]; at 11.0 µM -7% | [9]; at 33.0 µM -6% | [9]; at 100.0 µM -4% | [10]; [17] 3% | [10]; [18] 52% | [10]; at 50.0 µM 22.6% | [11]; at 1.2 µM 1% | [11]; at 3.7 µM 3% | [11]; [17] 12% | [11]; at 11.0 µM 1% | [11]; at 33.0 µM 3% | [11]; [18] 4% | [11]; at 50.0 µM 36% | [11]; at 100.0 µM 3% | [12]; at 1.2 µM 0% | [12]; at 3.7 µM -2% | [12]; at 11.0 µM -2% | [12]; at 33.0 µM -2% | [12]; at 100.0 µM -1% | [13]; at 1.2 µM 1% | [13]; at 3.7 µM -2% | [13]; at 11.0 µM -7% | [13]; at 33.0 µM 3% | [13]; at 100.0 µM 13% | [14]; at 1.2 µM 0% | [14]; at 3.7 µM 0% | [14]; at 11.0 µM 1% | [14]; at 33.0 µM 3% | [14]; at 100.0 µM 10% | [15]; [17] 7% | [15]; [18] 19% | [15]; at 50.0 µM 11.8% | [16]; at 1.2 µM 0% | [16]; at 3.7 µM 5% | [16]; at 11.0 µM 6% | [16]; at 33.0 µM 9% | [16]; at 100.0 µM 20%

O=[n+]1c2ccccc2n([O-])c2cc(Br)ccc21
active: [1]; at 1.2 µM 94% | [1]; at 3.7 µM 98% | [1]; at 11.0 µM 98% | [1]; at 33.0 µM 98% | [1]; at 100.0 µM 98% | [2]; at 11.0 µM 82% | [2]; at 33.0 µM 99% | [2]; at 100.0 µM 98% | [3]; at 1.2 µM 96% | [3]; at 3.7 µM 98% | [3]; at 11.0 µM 99% | [3]; at 33.0 µM 99% | [3]; at 100.0 µM 97% | [4]; at 33.0 µM 99% | [4]; at 100.0 µM 98% | [5]; at 1.2 µM 86% | [5]; at 3.7 µM 97% | [5]; [17] 96% | [5]; at 11.0 µM 98% | [5]; at 33.0 µM 99% | [5]; [18] 98% | [5]; at 50.0 µM 99.2% | [5]; at 100.0 µM 97% | [6]; [17] 85% | [6]; at 11.0 µM 92% | [6]; at 33.0 µM 99% | [6]; [18] 99% | [6]; at 50.0 µM 99.3% | [6]; at 100.0 µM 98% | [7]; at 11.0 µM 95% | [7]; at 33.0 µM 100% | [7]; at 100.0 µM 98% | [8]; [18] 99% | [8]; at 50.0 µM 99.2% | [9]; at 33.0 µM 99% | [9]; at 100.0 µM 98% | [10]; [18] 99% | [10]; at 50.0 µM 94.6% | [11]; at 11.0 µM 96% | [11]; at 33.0 µM 99% | [11]; [18] 99% | [11]; at 50.0 µM 99.4% | [11]; at 100.0 µM 99% | [12]; at 11.0 µM 99% | [12]; at 33.0 µM 100% | [12]; at 100.0 µM 98% | [13]; at 33.0 µM 99% | [13]; at 100.0 µM 98% | [14]; at 11.0 µM 97% | [14]; at 33.0 µM 99% | [14]; at 100.0 µM 98% | [15]; [17] 87% | [15]; [18] 98% | [15]; at 50.0 µM 99.2% | [16]; at 1.2 µM 84% | [16]; at 3.7 µM 92% | [16]; at 11.0 µM 98% | [16]; at 33.0 µM 99% | [16]; at 100.0 µM 98%
inactive: [2]; at 1.2 µM 7% | [2]; at 3.7 µM 43% | [4]; at 1.2 µM 5% | [4]; at 3.7 µM 5% | [4]; at 11.0 µM 51% | [6]; at 1.2 µM 18% | [6]; at 3.7 µM 52% | [7]; at 1.2 µM 36% | [7]; at 3.7 µM 56% | [8]; [17] 66% | [9]; at 1.2 µM 6% | [9]; at 3.7 µM 9% | [9]; at 11.0 µM 38% | [10]; [17] 19% | [11]; at 1.2 µM 42% | [11]; at 3.7 µM 63% | [11]; [17] 63% | [12]; at 1.2 µM 47% | [12]; at 3.7 µM 69% | [13]; at 1.2 µM -3% | [13]; at 3.7 µM 19% | [13]; at 11.0 µM 61% | [14]; at 1.2 µM 34% | [14]; at 3.7 µM 39%
